Assay outcomes (PubChem)
ATXN2 expr inh: ATXN2 expression inhibition; HEK-293 ATXN2-luciferase reporter, luminescence, 24 h; 0.72% of 360,000 active; Potency, µM (titrated, usually from 57 µM), for the others: at the highest dose activity change, negative = inhibition, hits mostly inhibitors; AID 1745845; also: % is scaled to controls: 0 for no effect and ±100 for the full control effect; nearly all actives have a fitted effect of over 55% in size
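qHTS (up to 57 uM final) was run with 24 h compound exposure of reporter cells at 37 °C. Each well was multiplexed: SteadyGlo luminescence measured ATXN2-luciferase expression after a fluorogenic Gly-Phe-AFC viability readout (25 uM final).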
HT1080 IDH1KD tx: HT-1080 IDH1 knockdown cell toxicity (counter line) | HT-1080 IDH1 knockdown viability, ATP luminescence, 48 h | Potency, µM (top dose mostly 46.1 µM), without a hit: at the top dose activity, negative = toxicity, usual class: cytotoxic | 2% of 360,000 active;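 also: 0% = DMSO wells and -100% = cell-free medium wells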
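Luminescent ATP read-out (CellTiter-Glo, 10 min at room temperature) after 48 h compound exposure at 37 °C gave viability of IDH1-knockdown HT-1080 cells. Activity was normalised to DMSO and cell-free wells, then fitted as concentration-response curves.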
HepG2 tox-1: counter-screen for TGF-b inhibitors: cytotoxicity in HepG2 cells. HepG2 CAGA-GFP viability, ATP luminescence, 18 h. AID 588856. Potency, µM (titrated, usually from 46.1 µM), without a hit: at the highest dose activity change, negative = cytotoxicity, actives largely listed as cytotoxic. 0.76% of 410,000 active
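HepG2 CAGA-GFP cells (1000/well, DMEM with 1% FBS) received compound, then TGF-beta at 500 pg/mL final, and were incubated 18 hours at 37 degrees C. Viability was read by CellTiter-Glo luminescence. Media-only wells were set as complete cell-killing and DMSO as no toxicity.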
TGFb SMAD3 inh: TGF-b pathway inhibition; HepG2 CAGA-GFP TGF-b/SMAD3 reporter, GFP fluorescence, 18 h; TGF-beta stimulated, 500 pg/mL final; Potency, µM (series often up to 46.1 µM), for inactives: at the top dose activity, negative = inhibition, hits mostly inhibitors; 1.2% of 410,000 active; AID 588855; also: % is scaled to controls: 0 for no effect and ±100 for the full control effect; nearly all actives have a fitted effect of over 65% in size
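Inhibition was scored as loss of TGF-beta-induced (500 pg/mL final, 18 hours, 37 degrees C) GFP in HEPG2 cells carrying a CAGA-GFP reporter, in DMEM with 1% FBS. Well GFP was summed per cell; Activity was normalised to unstimulated and stimulated DMSO wells, then concentration-response fitting.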
S2 tox: viability counter-screen for ATXN expression inhibitors; S2 cells (HEK-293 line with an ATXN2-luciferase reporter) viability, CellTiter-Fluor protease fluorescence, 24 h; Potency, µM (titrated, usually from 56.7 µM), most hits filed as cytotoxic; 0.49% of 400,000 active; also: nearly all actives have a fitted effect of over 40% in size
HT1080-NT tox: kills 2HG-producing HT-1080-NT fibrosarcoma cells | HT-1080-NT fibrosarcoma viability, CellTiter-Glo ATP luminescence, 48 h | Potency, µM (highest dose often 46.1 µM), for the others: at the highest dose activity, negative = less viability, hits mostly cytotoxic | 1.6% of 360,000 active;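 also: NT is the 2HG producing partner of a matched IDH1 knockdown line; 0% = DMSO-treated cells and -100% = media-only wells without cells; nearly all actives have a fitted effect of over 55% in size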
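Toxicity toward the 2HG-producing NT line was scored as %Activity, normalised to DMSO and no-cell wells, from CellTiter-Glo luminescence after 48 hours' treatment.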
TGFb confirm: confirmation of TGF-b signaling inhibitors in HepG2 reporter cells; shares compounds with TGFb SMAD3 inh; HepG2 CAGA-GFP TGF-b reporter, GFP fluorescence, 18 h; cells stimulated with TGF-beta, 500 pg/mL; Potency, µM (titrated, usually from 46.1 µM), for the others: top-dose activity, negative = inhibition, usual class: inhibitors; 63% of 1,600 active; also: % is scaled to controls: 0 for no effect and ±100 for the full control effect; nearly all actives have a fitted effect of over 65% in size
HepG2 tox-2: HepG2 cytotoxicity, TGF-b inhibitor counterscreen; Potency, µM (highest dose often 46.1 µM), inactives show top-dose activity, negative = cytotoxicity, usual class: inhibitors; AID 720535; shares compounds with TGFb SMAD3 inh; HepG2 CAGA-GFP viability, ATP luminescence, 18 h; cells stimulated with TGF-beta, 500 pg/mL; 27% of 1,600 active; also: % is scaled to controls: 0 for no effect and ±100 for the full control effect; nearly all actives have a fitted effect of over 70% in size
TGFb CCL64 inh: TGF-b inhibition, CCL64 orthogonal assay; shares compounds with TGFb SMAD3 inh; CCL64 CAGA-GFP reporter, TGF-b stimulated, GFP fluorescence, 18 h; Potency, µM (titrated, usually from 46.1 µM), inactives show at the highest dose activity, negative = inhibition, actives largely listed as inhibitors; 41% of 1,600 active; AID 720536; also: nearly all actives have a fitted effect of over 65% in size
TGFb COP inh: blocks TGF-b signaling in HepG2 COP reporter | AID 720537 | Potency, µM (series often up to 46.1 µM), for the others: at the highest dose activity, negative = inhibition, most hits filed as inhibitors | shares compounds with TGFb SMAD3 inh | 3% of 1,600 active | HepG2 COP-GFP TGF-b reporter, GFP fluorescence, 18 h; cells stimulated by added recombinant TGF-beta; also: nearly all actives have a fitted effect of over 70% in size
The depositor's hits bear a star; i = inactive; ? = inconclusive; . = no result shown; ! = not active in a repeat. Compounds with a hit are over-represented: about 3.8% of the library has one in this group of screens. Calls follow the shape of the dose curve; as a rule, active = well fitted curve in the direction sought with a large enough effect; inconclusive = small, poorly fitted or top-dose-only effect, or another doubt; inactive = no such curve, though single readings can be large; an effect the other way counts as inactive or inconclusive. Potency is read from the fitted curve at half-maximal effect.

SMILES	ATXN2 expr inh	HT1080 IDH1KD tx	HepG2 tox-1	TGFb SMAD3 inh	S2 tox	HT1080-NT tox	TGFb confirm	HepG2 tox-2	TGFb CCL64 inh	TGFb COP inh
COC(=O)[C@@H]1CCCN1C(=O)c1cc(NC(=O)c2ccccc2)cc2ncn(C3CCCC3)c12	.	.	.	.	i	.	.	.	.	.
CN1CCN(CC(O)Cn2c3ccccc3c3ccccc32)CC1 (configuration not stated)	.	4.9%	-1.1%	6.7%	i	-21.9%	.	.	.	.
CC[C@]12c3[nH]c4ccc(Cl)cc4c3CCN1C(=O)[C@@H](CC(=O)NCc1cccc(C(F)(F)F)c1)C[C@@H]2C(=O)N1CCN(C(=O)c2ccco2)CC1	?	?	6.3%	12.6µM*	28.2µM*	?	16.4µM*	?	10.3µM*	63.8%
O=C(Nc1cccc(NC(=O)c2ccccc2Cl)c1)c1ccc([N+](=O)[O-])o1	?	9.2µM*	-89.3%	3.55µM*	?	?	1.3µM*	6.51µM*	8.2µM*	?
COC(=O)c1c(NC(=O)/C=C/C(=O)O)sc(Cc2ccccc2)c1C	?	?	-50.4%	?	i	-28.9%	.	.	.	.
CCc1cc2c(-c3ccccc3)cc(=O)oc2c2c1OCN(Cc1ccc(F)cc1)C2	2.6%	.	-4.3%	13.1%	.	.	.	.	.	.
CCOc1ccccc1CNS(=O)(=O)c1ccc(-c2cnc(C3CC3)o2)cc1	-9.1%	1.16µM*	-27.7%	10µM*	1.26µM*!	7.31µM*	5.8µM*	?	8.2µM*	-10.4%
CCN(CC)S(=O)(=O)c1cccc(C(=O)N[C@H](C(=O)Nc2nc3ccc(F)cc3s2)C(C)C)c1	?	?	-17.8%	7.94µM*	i	-8.3%	4.11µM*	?	?	8.8%
CCOC(=O)N1CCN(Cc2ccc(O)c3ncccc23)CC1	-25.0%	6.51µM*	-48.3%	7.08µM*	?	20.6µM*	?	?	5.8µM*	0.3%
CCOc1cc(/C=N/Nc2nn3cnnc3c3ccccc23)ccc1O	2.6%	?	-60.5%	-0.1%	i	?	.	.	.	.
CC(=O)Nc1ccc(NC2=C/C(=N/S(=O)(=O)c3cccs3)c3ccccc3C2=O)cc1	15.8µM*	9.2µM*	6.31µM*	5.01µM*	10µM*	16.4µM*	2.59µM*	3.26µM*	9.2µM*	5.17µM*
O=C(Cn1cncn1)NCC1Cc2cc(-c3ccsc3)cc(Cl)c2O1 (configuration not stated)	.	.	.	.	i	.	.	.	.	.
CCC(=O)O[C@]1(C(=O)COC)[C@@H](C)C[C@H]2[C@@H]3CCC4=CC(=O)C=C[C@]4(C)C3(F)[C@@H](O)C[C@@]21C (some centres not stated)	-1.1%	.	.	.	i	.	.	.	.	.
O=C(NC1CC1)c1sc2cc(Cl)ccc2c1Cl	23.5%	5.9%	-23.0%	-2.1%	i	6.7%	.	.	.	.
CCCc1cc2c(cc1NC(=O)c1ccco1)OCO2	-8.1%	-4.3%	6.4%	?	i	1.0%	-27.2%	1.9%	0.2%	-2.1%
COc1ccc(S(=O)(=O)/N=C2\C=C(Nc3ccc(O)cc3)C(=O)c3ccccc32)cc1	3.16µM*	2.06µM*	0.891µM*	0.794µM*	6.31µM*	1.84µM*	0.581µM*	4.11µM*	1.3µM*	?
CCC(CC)[C@H](NC(C)=O)[C@@H]1[C@H](O)[C@@H](C(=O)O)C[C@@H]1N=C(N)N	2.6%	.	.	.	.	.	.	.	.	.
O=C(Nc1nc2ccc(F)cc2s1)C1CCN(S(=O)(=O)c2cc([N+](=O)[O-])ccc2Cl)CC1	?	?	3.1%	11.2µM*	i	?	9.2µM*	?	9.2µM*	27.8%
CCN(CC)S(=O)(=O)c1cccc(NC(=O)c2ccc(-n3nc(C)cc3C)cc2)c1	?	0.1%	-1.5%	7.94µM*	?	-5.7%	?	-17.9%	-0.9%	-9.1%
O=C(Nc1ccccn1)c1ccc([N+](=O)[O-])o1	.	?	-102.1%	10µM*	i	?	16.4µM*	?	?	21.7%
Cc1ccccc1NC(=S)N(Cc1ccccn1)Cc1ccccc1Cl	?	0.3%	-23.5%	?	?	-1.9%	.	.	.	.
O=C(NCc1nnc(SCc2ccc(F)cc2)n1-c1ccc(F)cc1)C12CC3CC(CC(C3)C1)C2	-5.6%	?	-0.1%	15.8µM*	i	?	?	?	?	47.0%
CCc1ccc(-c2cc(C)no2)cc1S(=O)(=O)N1CCCN(Cc2ccc(F)cc2)C1	-38.7%	?	-65.6%	10µM*	i	23.1µM*	?	?	?	67.0%
Oc1ccc(CN2CCC(Cc3ccccc3)CC2)c2cccnc12	?	5.8µM*	-37.5%	7.08µM*	i	?	?	?	2.59µM*	19.0%
O=C(Nc1cccnc1)c1ccc([N+](=O)[O-])s1	?	?	11.2µM*	10µM*	i	?	14.6µM*	23.1µM*	?	?
